# Measured values as given in PubChem BioAssay AID588342 (National Center for Advancing Translational Sciences (NCATS), 2011).
# The whole screen tested about 360,000 compounds, of which about 25,000 (6.9%) were called active. Where a call stands in place of a potency, no number is given. About 9% were inconclusive and are not listed. For the sample, actives were picked, then their nearest neighbours and some compounds at random. A number with no mark means an inactive call. Calls come from the whole dose curve; as a rule, active = well fitted inhibition curve with a large enough effect; inconclusive = small, poorly fitted or top-dose-only effect; inactive = flat fitted curve, though single readings scatter.
# Molecular target: Luciferin 4-monooxygenase (Photinus pyralis) (UniProt P08659)
# Assay: qHTS profiling assay for firefly luciferase inhibitor/activator using purifed enzyme and Km concentrations of substrates (counterscreen for miR-21 project); note: nearly all actives have a fitted effect of over 55% in size
# Conditions: purified FLuc, luminescence inhibition; series mostly up to 57.5 µM
# How it was run: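 Purified P. pyralis luciferase, 10 nM final, with Km-level 10 uM D-luciferin and 10 uM ATP in 50 mM Tris acetate pH 7.5, 10 mM Mg acetate, 0.01% Tween-20, 0.05% BSA; 6-point qHTS titration about 60 µM downward; luminescence read.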
# Potency is the fitted concentration of half-maximal effect.
# Chain of Luciferin 4-monooxygenase (Photinus pyralis) (P08659 whole entry, looked up): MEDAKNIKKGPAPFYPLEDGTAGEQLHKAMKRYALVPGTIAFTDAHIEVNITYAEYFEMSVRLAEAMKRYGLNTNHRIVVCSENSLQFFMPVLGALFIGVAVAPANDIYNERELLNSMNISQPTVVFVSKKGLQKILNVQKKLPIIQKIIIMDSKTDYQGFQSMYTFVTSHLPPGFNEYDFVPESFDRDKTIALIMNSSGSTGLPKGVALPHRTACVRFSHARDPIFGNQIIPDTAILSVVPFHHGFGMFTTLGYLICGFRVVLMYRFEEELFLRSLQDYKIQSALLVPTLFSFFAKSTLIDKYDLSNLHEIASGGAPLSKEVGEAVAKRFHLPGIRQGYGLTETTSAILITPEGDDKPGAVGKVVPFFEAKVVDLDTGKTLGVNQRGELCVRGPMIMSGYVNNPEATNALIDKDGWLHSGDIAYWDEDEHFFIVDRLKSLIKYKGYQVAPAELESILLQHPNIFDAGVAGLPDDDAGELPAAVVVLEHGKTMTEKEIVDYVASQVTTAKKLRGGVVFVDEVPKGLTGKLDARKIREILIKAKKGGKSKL
SMILES,Potency,"activity change, negative = inhibition"
COc1ccc(CNC(=O)Cc2ccc(-c3ccccc3)cc2)cc1OC,inactive,–
CCC(=O)Nc1cccc(C2=NOC3(C2)C[C@@H](C(N)=O)N(C(=O)c2cc([N+](=O)[O-])cc([N+](=O)[O-])c2C)C3)c1 (stereo partly specified),inactive,–
COc1ccc(NC(=O)CCN2C(=O)/C(=C/c3ccc4c(c3)OCO4)SC2=S)cc1,inactive,–
O=C(COC(=O)CNC(=O)C1CCCCC1)NCc1ccccc1,inactive,–
CC(=O)c1ccc(N2CCN(CC(=O)Nc3ccccc3N3CCOCC3)CC2)cc1,inactive,–
O=C(Nc1cc(-c2nc3ccccc3o2)ccc1Cl)c1cc([N+](=O)[O-])ccc1N1CCOCC1,inactive,–
COc1cccc2cc(-c3nc(Cl)c4c5c(sc4n3)CC(C)CC5)c(=O)oc12 (stereo unspecified),inactive,–
O=C(/C(=C/c1cccc(Cl)c1)c1nc2ccccc2[nH]1)c1ccccc1,inactive,–
Cn1c(NC(=O)c2ccc3c(c2)OCO3)cc(=O)n(C)c1=O,inactive,–
COc1ccc(C(=O)CSc2nccc(=O)[nH]2)cc1,inactive,–
CN1CCc2ccccc2C1Cc1ccccc1NC(=O)c1sc2ccccc2c1Cl (stereo unspecified),inactive,–
CC1CCCCC1NC(=O)COC(=O)Cc1ccc(Cl)cc1 (stereo unspecified),inactive,–
N#Cc1ccccc1Cn1cnc2nc3c(cc2c1=O)CCCC3,inactive,–
COc1ccccc1N1CCN(c2ccc(=O)n(CC(=O)NCc3ccc(OC(C)C)cc3)n2)CC1,inactive,–
CCOc1ccc(-c2nc(C)sc2CC(=O)O)cc1,inactive,–
O=C(NCc1ccccc1CN1CCCC1)c1cccc(S(=O)(=O)Nc2ccc(F)cc2)c1,inactive,–
COCc1c(N)c(C)nc(Cl)c1C#N,10.7 µM (active),–
COc1cc(OC)cc(C(=O)OCC(=O)Nc2ccc(F)cc2F)c1,inactive,–
COc1ccc(CCNC(=O)c2c3c(nc4ccccc24)C(=O)N(C2CCCCC2)C3)cc1OC,inactive,–
O=C(COc1ccc(/C=N/NC(=O)c2ccc(O)cc2)cc1)Nc1ccc([N+](=O)[O-])cc1,inactive,–
FC(F)(F)c1cccc(NC(=S)Nc2cccc(Cl)c2)c1,inactive,–
c1ccc(CN2CCC(N=C3NN=C(c4ccc5c(c4)OCCO5)CS3)CC2)cc1,inactive,–
CCn1nc(C(=O)Nc2ccc(N3CCOCC3)cc2)c2ccccc2c1=O,inactive,–
Cc1ccc(Cl)cc1NC(=O)Cc1ccc(-n2c(C)nc3cccnc32)cc1,inactive,–
O=C(O)c1ccc(/C=N/NC(=O)c2ccc(Br)cc2)cc1,15.1 µM (active),–
CC(=O)Nc1nc2ccccc2n1Cc1ccc(C)cc1,inactive,–

SMILES,Potency,"activity change, negative = inhibition"
Cc1sc2ncnc(SCC(=O)Nc3ccc(CN4CCCC4)cc3)c2c1C,inactive,–
COc1ccc(C)cc1Nc1nc(-c2c(C)[nH]c3ccccc23)cs1,13.5 µM (active),–
COc1ccccc1-c1sc2ccccc2c1-c1ccc(C(C)=O)cc1,15.1 µM (active),–
O=S(=O)(/C=C/c1ccccc1)N1CCNCC1,inactive,–
CC1=NOC(=O)/C1=C\c1ccccc1,inactive,–
Cc1ccc(CNC(=O)COc2ccc3c(c2)CCC3)cc1,inactive,–
Cc1cc(=O)[nH]c(N/N=C/c2c(C)nn(-c3ccccc3Cl)c2Cl)n1,21.3 µM (active),–
Cc1ccnc(NC(=O)c2ccc(NC(=O)c3ccco3)cc2)c1,10.7 µM (active),–
Nc1ncc(S(=O)(=O)Nc2ccc(OC(F)(F)F)cc2)cn1,inactive,–
Cc1ccc2cc(/C=N/NC(=O)[C@@H]3CCCN3)c(Cl)nc2c1,inactive,–
CCn1cc(C(=O)NCc2ccc(OC)cc2OC)c(=O)c2ccc(C)nc21,inactive,–
Cc1c(Cl)cccc1NC(=O)Nc1ccc(C(=O)N2CCCC2)cc1,5.36 µM (active),–
CC(=O)c1ccc2c(c1)OCCOCCOc1ccc(C(C)=O)cc1OCCOCCO2,inactive,–
O=C(CN1CCN(Cc2ccc(Cl)cc2)C1=O)NCc1ccc(F)cc1,inactive,–
CSCc1ccc(C(=O)Nc2cc(C)cc(C)c2)cc1,2.13 µM (active),–
CCCc1nc2ccccc2c(C(=O)OCC(=O)c2ccc3c(c2)NC(=O)CO3)c1CC,inactive,–
C(=N\n1cnnc1)/c1cccnc1,inactive,–
COC(=O)c1c(NC(=O)c2cc(=O)c3c(C)cc(C)cc3o2)sc2c1CCCC2,inactive,–
Cc1ccc(NC(=S)NC2CCCC2)cc1,10.7 µM (active),–
Cc1ccc(CCNC(=O)c2ccc3c(c2)nc2n3CCC(C)C2)cc1 (stereo unspecified),inactive,–
COc1cc(/C=C(\C#N)c2nc3c(s2)CC(C)CC3)ccc1O (stereo unspecified),0.675 µM (active),–
CCc1ccc(S(=O)(=O)n2ccnc2)cc1,inactive,–
Cc1nnc(C)n1/N=C/c1ccc(C(C)C)cc1,inactive,–
Cc1occc1C(=O)Nc1nnc(-c2ccncc2)s1,–,-0.684% [at 2.3 µM]
CN(C)c1cccc(C(=O)N2CCC(n3nccc3NC(=O)C3CCOC3)CC2)c1 (stereo unspecified),inactive,–
COc1cc(C(=O)NCCc2csc3nc(-c4ccccc4C)nn23)cc(OC)c1OC,inactive,–

SMILES,Potency,"activity change, negative = inhibition"
Cn1nc(-c2ccccc2)c(-c2ccccc2)c(C(=O)Nc2ccc(S(N)(=O)=O)cc2)c1=O,inactive,–
Cc1ccc(NC(=O)c2nc(S(=O)(=O)Cc3cccc(C)c3)ncc2Cl)cc1,inactive,–
COC(=O)c1cnn(-c2ccc(C(=O)Nc3ccc(OC(F)(F)F)cc3)cc2)c1N,inactive,–
CCOc1ccc(CNC(=O)c2ccc3c(c2)nnn3C2CCCC2)cc1,inactive,–
CC1Cc2ccccc2N1S(=O)(=O)c1cccc(C(=O)NCC(c2ccco2)N2CCCC2)c1 (stereo unspecified),inactive,–
CC(O)c1ccc(OCCN(C)c2ccccn2)cc1 (stereo unspecified),15.1 µM (active),–
C=CCNC(=O)COC(=O)CNC(=O)c1cc(Cl)cc([N+](=O)[O-])c1,inactive,–
S=c1[nH]nc(-c2cccs2)n1/N=C/c1cn(-c2ccccc2)nc1-c1ccc(Cl)cc1,inactive,–
Cc1ccc(-n2nc(C)c3c(C)cc(=O)n(CC(=O)Nc4ccc(C(C)C)cc4)c32)cc1,inactive,–
CC(O)c1nc2ccccc2n1Cc1ccc([N+](=O)[O-])cc1 (stereo unspecified),inactive,–
COc1ccc(Cl)cc1NC(=O)CN(C)C(=O)CNC(=O)C12CC3CC(CC(C3)C1)C2,inactive,–
COc1cc(CO)ccc1OCC(=O)Nc1cccc2ccccc12,10.7 µM (active),–
COc1ccc(CNC(=O)c2cc3c(s2)-c2ccccc2OC3)cc1,inactive,–
CCc1ccc(C(=O)CC2(O)C(=O)N(CCc3ccccc3)c3ccc(Br)cc32)cc1 (stereo unspecified),inactive,–
COc1cc(Cl)c(C)cc1Nc1nnc(-n2nc(C)cc2C)c2ccccc12,inactive,–
CC(=O)Nc1ccc(NC(=O)c2cc3sccc3n2Cc2ccc(F)cc2)cc1,inactive,–
C=CCNC(=O)/C=C/c1ccc(C(C)C)cc1,19 µM (active),–
O=C(Nc1ccc(OCC(=O)N2CCOCC2)cc1)c1cc(F)c(F)cc1Cl,9.53 µM (active),–
Cc1ccc(OCC(=O)Nc2ccc3oc(=O)ccc3c2)cc1C,inactive,–
COc1ccc(-c2c(-c3cc(OC)cc(OC)c3)n(C)c3ccc(-c4ccn[nH]4)cc23)cc1,inactive,–
S=C(NNC(=S)NC1CC2CCC1C2)NC1CC2C=CC1C2 (stereo unspecified),inactive,–
CN(Cc1nc(-c2cnccn2)no1)Cc1n[nH]c2c1CCCCC2,inactive,–
CC1=C(C(=O)Nc2ccccc2)C(c2ccc(C)cc2)n2nc(SCc3ccccc3C)nc2N1 (stereo unspecified),inactive,–
C/C(=N\NC(=O)c1ccoc1C)c1ccccc1O,15.1 µM (active),–
CCc1cccc(NC(=O)COC(=O)c2cc(=O)c3ccccc3o2)c1,inactive,–
O=C(COc1ccccc1)NCc1ccc2c(c1)CCN2C(=O)c1ccc(F)cc1,inactive,–

SMILES,Potency,"activity change, negative = inhibition"
CC(=O)c1ccc(N2CCN(C3C(=O)c4ccccc4N3C(C)=O)CC2)cc1 (stereo unspecified),inactive,–
O=C(CCNS(=O)(=O)c1ccccc1)NCCCc1ccccc1,inactive,–
Cc1cc(C)c(SCCc2ccncc2)c(C)c1,inactive,–
CCCCOc1ccc(C(=O)N2CC(=O)Nc3ccc(Br)cc3C2c2ccc(F)cc2)cc1 (stereo unspecified),inactive,–
Cc1ccnc(NC(=O)C(C)N2C(=O)c3ccccc3C2=O)c1 (stereo unspecified),inactive,–
COc1ccc(OC)c(NC(=O)c2ccc3c(c2)CCN3S(C)(=O)=O)c1,inactive,–
COC(=O)c1ccc(/C=N/NC(=O)C(=O)N2CCCCCC2)cc1,inactive,–
Cc1cc(=O)[nH]c(Nc2cccc(Br)c2)n1,inactive,–
O=C(NC1CCN(Cc2ccccc2)CC1)c1ccc(Cn2c(=O)c3ccccc3n(Cc3cccc(F)c3)c2=O)cc1,inactive,–
O=C(NC1CC1)c1cccc(Br)c1,inactive,–
O=c1c2c(nc3cc(-c4cccc(Cl)c4)[nH]n13)CCCC2,0.478 µM (active),–
COc1ccc(-c2ccc(=O)n(CC(=O)Nc3ccc(Br)cc3F)n2)cc1,inactive,–
COc1ccccc1/C=C/c1nc(C#N)c(NC(C)c2ccccc2)o1 (stereo unspecified),inactive,–
COC(=O)c1cc(NC(=O)CCc2c(C)nc3c4c(C)cc(C)nc4nn3c2C)cc(C(=O)OC)c1,inactive,–
COc1ccc(C(=O)OCC(=O)Nc2cccc(C(C)=O)c2)cc1OC,inactive,–
O=C(COc1ccc(Cl)cc1)N(Cc1ccco1)Cc1ccco1,inactive,–
O=C(Nc1c(C(=O)N2CCN(c3ccc(F)cc3)CC2)oc2ccccc12)c1ccco1,inactive,–
CC(=O)c1sc(N2C(=O)c3oc4ccccc4c(=O)c3C2c2ccc(C)cc2)nc1C (stereo unspecified),inactive,–
CN1C(=O)c2cccc3c(N)ccc(c23)C1=O,inactive,–
O=C(NC1CC(=O)N(c2ccc(F)cc2)C1)c1ccc(S(=O)(=O)N2CCCC2)cc1 (stereo unspecified),inactive,–
Cc1ccc2c(c1)N(CC(=O)N1CCOCC1)C(=O)CO2,inactive,–
Cc1ccc(C(=O)COC(=O)CCN2C(=O)C3C4CCC(C4)C3C2=O)cc1C (stereo unspecified),10.7 µM (active),–
COc1ccc(F)cc1C(=O)COC(=O)c1n[nH]c(=O)c2ccccc12,inactive,–
